Measurements taken from ChEMBL document CHEMBL4513216, “Probing the Open Global Health Chemical Diversity Library for Multistage-Active Starting Points for Next-Generation Antimalarials” (ACS Infect Dis, 2020).
The campaign covered roughly 65,000 compounds. About 2,100 (3.2%) showed an effect of 50% or more. The median lay at about -52%. This is one part of a sample in which strong results are shown more often than they occur.

These compounds were tested on Plasmodium falciparum (assay: Screen against P. falciparum Asexual Blood Stage (ABS), at 5uM). Conditions: tested at 5 uM.
Type: functional, Dd2
With `CC(=O)N1CCN(c2ccccc2CNc2cc(F)cc(F)c2)CC1` the INHIBITION was 14%.
`CN(Cc1ccco1)[C@@H]1CN(Cc2cccs2)C[C@@H]2CCCO[C@@H]21` gave an INHIBITION of 65.3%.
`COc1ccccc1C(=O)N1Cc2cc(C)ccc2OCC1CN(C)C` (stereo not given) gave an INHIBITION of 60.8%.
Work on `O=C(NC1CCCN(CCCc2ccccc2)C1)c1ccc(Cl)s1` (stereo not given) yielded an INHIBITION of 60.9%.
With `Cc1cc(C(=O)N2CCCC(O)(CN3CCCC3)C2)ccc1Cl` (stereo not given) the INHIBITION was -21.4%.
Compound `COc1ccc(-c2nc(CCNC(=O)NC3CCC(O)CC3)co2)cc1` (stereo not given) has an INHIBITION of -13.7%.
In the case of `COc1ccc(NC(C)c2nnnn2-c2ccccc2)cc1F` (stereo not given), the INHIBITION is reported as -2.6%.
`FC(F)(F)c1cccc(OC2CCN(Cc3ncc[nH]3)CC2)c1` gave an INHIBITION of -23%.
Work on `CCN1CCc2cc(-c3cncn3CC(=O)NC(C)(C)C)ccc21` yielded an INHIBITION of 66.2%.
`CSCc1noc(CNS(=O)(=O)c2cccc(C(=O)NC3CC3)c2)n1` gave an INHIBITION of -45.3%.
Compound `O=C(c1ccco1)N1CC[C@@H]2O[C@@H](COCCN3CCCC3)CC[C@@H]21` has an INHIBITION of -86.1%.
With `CCc1ccc(C(CNC(=O)c2c(C)noc2C)N(C)C)cc1` (stereo not given) the INHIBITION was -71.9%.
`Cc1ccc(C)c(OC2CCN(C(=O)CNc3ccccc3Cl)CC2)c1` gave an INHIBITION of -76.6%.
`CN(C)C(CNS(=O)(=O)c1ccc(F)cc1F)c1cccn1C` (stereo not given) gave an INHIBITION of 31.8%.
With `Cn1cnc2c1CCN(Cc1csc(-c3ccccc3F)n1)C2` the INHIBITION was -58%.
With `NS(=O)(=O)c1ccc(NCc2ccccc2F)cc1C(F)(F)F` the INHIBITION was -6.73%.
`c1cnc(N2CCC3(CCN(Cc4cccnc4)CC3)CC2)nc1` gave an INHIBITION of -71.4%.
For `CN1CCC(Oc2ccc(-n3ccnc3-c3nccn3C)cc2)CC1`, the INHIBITION was -33.1%.
`NCC1CN(c2nc(-c3ccccc3)nc3c2CCNCC3)CCO1` (stereo not given) showed an INHIBITION of 69.5%.
For `O=C1CC2(CNCCN(C(=O)Nc3ccccc3)C2)CN1` (stereo not given), the INHIBITION was -59.9%.
`COCC1CC2(CCN(C(C)=O)CC2)CN1Cc1csc(C)n1` (stereo not given) was tested, and the INHIBITION was -7.46%.
Compound `N#Cc1cccc(CNCCC(=O)N2CCc3sccc3C2)c1` has an INHIBITION of 21.5%.
`CN(C)CCN1CCCC12CCN(C(=O)c1ccoc1)CC2` gave an INHIBITION of -39%.
`O=C1CN(c2ccc(CNC(=O)Nc3nnc(C4CC4)s3)cc2)CCN1` gave an INHIBITION of -5.48%.
Work on `CN1[C@@H]2CC[C@H]1CN(c1nc(-c3ccncc3)nc3c1cnn3C)CC2` yielded an INHIBITION of -86.6%.
With `CC(C)CN1CCN(C(=O)CCn2cccn2)CC1` the INHIBITION was 67.8%.
With `Cc1cnn(C2CCCN(C(=O)c3ccccc3-n3cnnn3)C2)c1` (stereo not given) the INHIBITION was -52.2%.
`Cc1ccc(C(CNCc2ccc(C#N)cc2)N2CCOCC2)s1` (stereo not given) gave an INHIBITION of 52.3%.
Work on `Cc1nc(NCc2ccccn2)c2c(n1)c(C)nn2C` yielded an INHIBITION of -26.7%.
With `CCc1cc(C(=O)N2CCCC(Cc3ccc(NC)nn3)C2)on1` (stereo not given) the INHIBITION was -89.6%.
`CCCN1CCC(NCc2ccncc2)CC1` showed an INHIBITION of -47.1%.
In the case of `COc1ccsc1C(=O)Nc1cc(CN2CCOCC2)ccc1C`, the INHIBITION is reported as -12.8%.
For `Cc1cnc(C(=O)N2CCC3(CC2)CN(c2ccccn2)CCO3)cn1`, the INHIBITION was -79.7%.
In the case of `Cc1cc(NC(=O)NCc2cccnc2OC2CCCC2)n(C)n1`, the INHIBITION is reported as -37%.
In the case of `Cc1occc1C(=O)N1C[C@@H]2OCCN(CCN3CCCC3)[C@@H]2C1`, the INHIBITION is reported as -86.8%.
`Cc1ccc(F)c(S(=O)(=O)N2CCCC2c2ccncc2)c1` (stereo not given) gave an INHIBITION of -73.9%.
`COCCN1CCC2(CC1)CC(NC(=O)CC1CC1)c1ccccc1O2` (stereo not given) showed an INHIBITION of -92.9%.
`CCN(CC)CCn1cnc(-c2ccccc2)c1-c1cnc(C)s1` was tested, and the INHIBITION was 54.2%.
Work on `CC(CCc1ccccc1)NC(=O)CNCCCN(C)C` (stereo not given) yielded an INHIBITION of -20.5%.
Work on `CC(C)Cc1ncc2c(n1)CN(c1cc(NCCO)nc(N)n1)C2` yielded an INHIBITION of -42.2%.
Work on `c1cnnc(N2CCCC2CNCc2nc(-c3ccoc3)no2)c1` (stereo not given) yielded an INHIBITION of 35.2%.
`Cc1ccc2c(c1)CCC21CCN(C(=O)CO)CC1` gave an INHIBITION of -19.8%.
For `CCCn1ncc(-c2ccnc(NC3CCSC3)n2)c1C` (stereo not given), the INHIBITION was -10.1%.
Work on `O=C(c1ccsc1)N1C[C@@H]2CCN(c3cccnc3)C[C@@H]2C1` yielded an INHIBITION of -7.89%.
Compound `COc1ccc2c(c1)C(NCCc1ccccn1)CCCO2` (stereo not given) has an INHIBITION of 57.6%.
For `CCCc1nc(N2CCN(Cc3ccccn3)CC2)c2cnn(C)c2n1`, the INHIBITION was 19.2%.
In the case of `CN(C)c1ccc(C(=O)NCc2cccnc2-n2cncn2)cc1F`, the INHIBITION is reported as -20.3%.
Work on `O=C(c1cn[nH]c1)N1CCC2(CCCN(Cc3ccc(F)c(F)c3)C2)C1` (stereo not given) yielded an INHIBITION of -25.8%.
For `COc1cccc(CN(C)C(=O)CN2CC(n3nc(C)cc3C)C2)c1`, the INHIBITION was 63.3%.
With `CCc1nc(C2CCCN2CCCc2nc3ccccc3o2)no1` (stereo not given) the INHIBITION was -157%.
In the case of `CC(C)c1nnc2n1CCN(C(=O)Cc1csc(C(C)(C)C)n1)C2`, the INHIBITION is reported as 20.2%.
With `CC(=O)Nc1nc2c(s1)C(C)(C)Nc1ccccc1S2` the INHIBITION was -58.4%.
`c1cnc(N2CCOC3(CCN(CC4CCCCC4)CC3)C2)nc1` was tested, and the INHIBITION was 57.2%.
With `Cc1nc(CN2CCCC(CCc3ccccc3F)C2)c[nH]1` (stereo not given) the INHIBITION was 36.5%.
In the case of `Cc1ccc([C@]2(O)CC[C@H]3CN(Cc4cccc(Cl)c4Cl)C[C@H]32)nc1`, the INHIBITION is reported as -9.78%.
In the case of `CC(=O)N1CCc2nc(-c3ccc(F)cc3)nc(NC(C)C)c2CC1`, the INHIBITION is reported as 6.79%.
`Cc1cccn2cc(CNCc3cccc4c3OCCCO4)nc12` showed an INHIBITION of 53.7%.
`Cc1cc(CN2CCCC2Cn2cccn2)no1` (stereo not given) gave an INHIBITION of -13.9%.
Work on `CCCn1ccc(C(=O)Nc2ccc3c(c2)C(C)(C)C(=O)N3C)n1` yielded an INHIBITION of -3.4%.
For `O=C(C1CCOCC1)N1CCC(OCc2cccnc2)CC1`, the INHIBITION was -110%.
`Cc1c(CN2CC[C@@H](N3CCC(O)CC3)[C@H](O)C2)[nH]c2ccc(Cl)cc12` showed an INHIBITION of 54.6%.
`COc1ccc(CN2CCOC(CCc3ccnc(N)c3)C2)cc1` (stereo not given) gave an INHIBITION of 38.1%.
Work on `CN(C)C(=O)N1C[C@H]2CC[C@@H](C1)N(C/C=C/c1ccc(F)cc1)C2` yielded an INHIBITION of 57.8%.
`CCc1ccccc1Nc1noc2c1CN(C(=O)CNC(C)=O)CC2` gave an INHIBITION of 45.1%.
`CCCc1nc2c(c(C)c(C)n2Cc2cccnc2)c(N)c1CC` showed an INHIBITION of 65%.
`CC(Cn1ccnc1)NC(=O)C1(c2ccc(F)cc2)CCCC1` (stereo not given) gave an INHIBITION of -16.4%.
`CN(C)CCN(C)S(=O)(=O)Cc1ccc(Br)cc1` was tested, and the INHIBITION was 63.7%.
For `CCCc1cc(NCCN2CCNC2=O)n2nccc2n1`, the INHIBITION was -34.9%.
In the case of `O=C1N(Cc2cccc(F)c2F)CCCC1(O)CNCc1ccccn1` (stereo not given), the INHIBITION is reported as 4.26%.
With `OCCC1CN(c2nc(-c3cccnc3)nc3c2CCNCC3)CCO1` (stereo not given) the INHIBITION was -121%.
With `CN(C)C(=O)CNC(=O)c1ccc2ccc(N(C)CC3CC3)n2c1` the INHIBITION was -73.5%.
In the case of `CC(C)c1nn(C)c(N(C)C)c1CNCc1ccccc1CN(C)C`, the INHIBITION is reported as 59.5%.
`COCC(=O)N1CCCC1c1ccc(C(=O)NCCN2CCCCC2)s1` (stereo not given) showed an INHIBITION of -139%.
In the case of `COc1ccc(C[C@H]2CNCC[C@H]2OC)cc1`, the INHIBITION is reported as 58%.
In the case of `Cc1ccccc1CN(C)CC(O)COCc1ccccc1Cl` (stereo not given), the INHIBITION is reported as 68.9%.
For `CN1Cc2nc[nH]c2C[C@H]1C(=O)NC1CCCCC1`, the INHIBITION was 53%.
Work on `CC1CCN(C(=O)CN(Cc2ccco2)C2CC2)CC1` yielded an INHIBITION of -115%.
Compound `CN(C)CCCNC(=O)c1cnc(Cc2ccc(F)cc2)s1` has an INHIBITION of 27.4%.
With `CCC(=O)N1CCC2(CC1)COc1ccccc1S(=O)(=O)N(C)C2` the INHIBITION was -29.3%.
Work on `Cc1cnc2n(c1=O)C(CC(=O)NCc1ccc(Cl)cc1)CS2` (stereo not given) yielded an INHIBITION of -30.4%.
In the case of `COc1cccc(CNCCc2cc(F)cc3c2OCOC3)c1OC`, the INHIBITION is reported as 56.8%.
Work on `Cc1nn(C)c2cnn(Cc3ccc(C(=O)NC4CC4)cc3)c12` yielded an INHIBITION of -60.4%.
Compound `Cc1cnn(CC(C)NCc2nc(-c3cccs3)no2)c1` (stereo not given) has an INHIBITION of -73.4%.
For `O=S(=O)(c1cccs1)N1CCCC2(COCCN(c3cccnc3)C2)C1` (stereo not given), the INHIBITION was -39.7%.
Work on `Cc1nccn1CCC1CCCCN1Cc1cnc(N(C)C)nc1` (stereo not given) yielded an INHIBITION of 4.12%.
Compound `Cc1cccc(C(C)C)c1NC(=O)CN(C)C(C)c1nccs1` (stereo not given) has an INHIBITION of 10.7%.
In the case of `COC(=O)[C@@H]1CCCN1C(=O)c1cn(C/C=C/c2ccccc2)nn1`, the INHIBITION is reported as -29.2%.
`CC(C)Oc1ncnc2c1CCN(Cc1ccoc1)CC2` was tested, and the INHIBITION was 31.6%.
For `N[C@@H](C(=O)N1CCN(c2ccccc2Cl)C(=O)C1)c1ccccc1`, the INHIBITION was -17.6%.
Work on `c1cnc2c(c1)cc(C1CCOCC1)n2CCN1CCOCC1` yielded an INHIBITION of -7.49%.
In the case of `CN1CCN(Cc2cn3c(n2)CN(C(=O)N2CCOCC2)CC3)CC1`, the INHIBITION is reported as -121%.
`COc1ncc(NCc2ccc(Cl)c(Cl)c2)cc1C(N)=O` was tested, and the INHIBITION was -14%.
For `Fc1ccc(CNCC2Cn3nncc3CO2)cc1` (stereo not given), the INHIBITION was -21.1%.
`c1ccc(CN2CC[C@@H]3O[C@@H](COCCN4CCCC4)CC[C@@H]32)nc1` was tested, and the INHIBITION was -36%.
Compound `Cc1cc(C)n(CC(C)NCCN2CCc3ccccc32)n1` (stereo not given) has an INHIBITION of 54.7%.
For `CCSC1=Nc2c(cnn2-c2ccc(Cl)cc2)C2=NCCCN12`, the INHIBITION was 67.3%.
For `Cc1nnc(SCCCNc2cc(C3CC3)ncn2)s1`, the INHIBITION was -39.6%.
`CCc1cnc(NC(=O)NC2CCN(C)CC2)s1` gave an INHIBITION of -80.8%.
With `CC(Cn1cccn1)NCc1nc(-c2cccnc2)no1` (stereo not given) the INHIBITION was -56%.
Work on `Cn1cc(CNCCn2cccn2)c(-c2cccnc2)n1` yielded an INHIBITION of -42%.
In the case of `CCCN(CCC)c1ncc(S(=O)(=O)c2ccccc2)c(N)n1`, the INHIBITION is reported as -9.26%.
`CCS(=O)(=O)N1CCc2cc(C(=O)NC)c(NCC3CC3)nc2CC1` gave an INHIBITION of -28%.
In the case of `Cc1cc(C)c(CN2CCCC23Cc2ccccc2CNC3=O)c(C)c1` (stereo not given), the INHIBITION is reported as 8.96%.
With `O=C(NC1CCCC1)c1cc2c(s1)CCN2C(=O)c1ccccc1` the INHIBITION was -63.7%.
Compound `Cc1ccc(C2(O)CCN(C(=O)CCn3ccc(=O)[nH]c3=O)CC2)nc1` has an INHIBITION of -56.8%.
